Entries with a potency or affinity are not part of this list. Inconclusive results are not listed. The source made the active and inactive calls.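 How the source made its calls, unless noted: active means a fitted half-maximal concentration no higher than twice the top valid tested dose, with signal falling as cells die; inconclusive means flat curve between -70% and -30%, or poor fit; inactive means the rest, including signal rising instead of falling.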
Assays:
[1] = fungal growth arrest, C. neoformans – Alamar Blue, cherry-picks, dose response (AID 686998;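 active means falling signal with fitted half-maximal potency no higher than twice the top valid tested dose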); settings: Cryptococcus neoformans growth, 24 h; series mostly up to 35 µM
[2] = C. neoformans lysis by adenylate kinase leakage – AK release luminescence, cherry-picks, dose response (AID 687000;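 active means fitted dose curve reaches 40% lysis signal rise at or below the highest valid concentration tested for that sample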;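 further: luminescent detection of adenylate kinase leaking from lysed yeast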); settings: 4 h, 100% = twice the neutral-control signal; series mostly up to 15 µM
[3] = viability loss in HepG2 hepatoma cells – cell-based, cherry-picks, set 2, cytotoxicity control, dose response (AID 687002;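 active means a dose-response fit showing signal loss, with half-maximal concentration no higher than twice the top tested dose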); settings: ATP luminescence (CellTiter-Glo), 48 h; series mostly up to 26 µM
[4] = viability loss in HeLa cells – cell-based, ATP luminescence, cherry-pick samples, cytotoxicity control, dose response (AID 687004); settings: ATP luminescence (CellTiter-Glo), 48 h; series mostly up to 26 µM

Measured: outcome

CN1C(=O)c2cc(NS(C)(=O)=O)ccc2OC[C@@H]2O[C@@H](CC(=O)O)CC[C@H]21
inactive: all assays above

Cc1ccc(NC(=O)C2(C)CCN2C(=O)CC2CCCC2)cc1 (stereo not given)
inactive: all assays above

COc1cccc(S(=O)(=O)Nc2ccc3c(c2)[C@@H]2C[C@@H](CC(=O)NCc4cccc(F)c4)O[C@H](CO)[C@@H]2O3)c1
inactive: all assays above

COc1ccc(CNC(=O)C[C@H]2CC[C@H]3[C@@H](COc4ccc(NC(=O)C5CC5)cc4C(=O)N3C)O2)cc1
inactive: all assays above

N#C[C@@H]1[C@@H](c2ccccc2)[C@@H](CO)N1C(=O)Cc1ccccc1
inactive: all assays above

C[C@@H]1CN([C@@H](C)CO)C(=O)c2cc(/C=C/c3ccccc3)cnc2O[C@@H]1CN(C)S(C)(=O)=O
inactive: all assays above

CN1C(=O)c2cc(NS(=O)(=O)c3cccc(F)c3)ccc2OC[C@@H]2O[C@@H](CC(=O)O)CC[C@H]21
inactive: all assays above

Cc1ccc(S(=O)(=O)N[C@@H]2CC[C@H](CCNC(=O)C3CCCC3)O[C@@H]2CO)cc1
inactive: all assays above

O=C(O)C/C(=C\c1cccc(NC(=O)c2ccccc2Cl)c1)c1nc2ccccc2s1
inactive: all assays above

C[C@@H]1CN([C@H](C)CO)C(=O)c2cc(NC(=O)Nc3cccc4ccccc34)ccc2O[C@@H](C)CCCCO[C@@H]1CN(C)Cc1ccc2c(c1)OCO2
inactive: all assays above

Reference: PubChem BioAssay
